Experimental data reported in PubChem BioAssay (NCATS).
Results filed as inconclusive are left out. Activity calls are given as the source filed them. Unless noted, the call rests on the fitted dose curve; in most records, active means well fitted curve in the direction sought with a large enough effect; inconclusive means small, poorly fitted or top-dose-only effect, or another doubt; inactive means no such curve, though single readings can be large; an effect the other way counts as inactive or inconclusive. Numbered stars: 1 amine (or outer) side, 2 acyl side, 3 side chain; on linkers, the order of the positions; unused ones are H or OH. Bridge positions count the residues as written; N and C are the ends. Square brackets hold non-standard residues; d marks the D form. Peptide text beside a SMILES is read from it. I, II: the chains in the order shown. Actinocin(9to1) = Cc1c2oc3c(C)ccc(C(=O)[*:1])c3nc-2c(C(=O)[*:2])c(N)c1=O; NMeV = CN[C@H](C(=O)O)C(C)C; Sar = CNCC(=O)O

Experiments:
[1] = Cell Viability - MRC5 (AID 434; calls by dose curve;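 further: potency means the concentration at half of the fitted maximal effect; potency reflects cytotoxicity seen as loss of intracellular ATP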); details: MRC5 lung fibroblast viability, qHTS
Outline: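 qHTS cytotoxicity in human lung fibroblast MRC5 cells; 40 hr treatment, 37 °C; cellular ATP by luciferase luminescence; DMSO = 0%, 100 uM tamoxifen = 100% inhibition; Hill-fit AC50.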

[2] = Cell Viability - SK-N-SH (AID 435; calls by dose curve; further: potency means the concentration at half of the fitted maximal effect); details: SK-N-SH neuroblastoma cell viability qHTS
Outline: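 qHTS cytotoxicity: CellTiter-Glo ATP luminescence after 40 h compound exposure of human neuroblastoma SK-N-SH cells at 37 °C. AC50 derived by Hill-equation fitting, with DMSO as basal and 100 uM tamoxifen as full inhibition.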

[3] = molecular target: Glucocorticoid receptor (Homo sapiens) (UniProt P04150); assay: GR-GFP Redistribution (AID 450;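 active means compounds whose dose series gives a full or clear partial fitted curve of increased nuclear translocation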; further: potency means the concentration at half of the fitted maximal effect); details: U2OS GR-GFP nuclear translocation, laser cytometry, 2 h
Sequence of Glucocorticoid receptor (Homo sapiens) (P04150 whole entry, looked up, the tested form may be a part): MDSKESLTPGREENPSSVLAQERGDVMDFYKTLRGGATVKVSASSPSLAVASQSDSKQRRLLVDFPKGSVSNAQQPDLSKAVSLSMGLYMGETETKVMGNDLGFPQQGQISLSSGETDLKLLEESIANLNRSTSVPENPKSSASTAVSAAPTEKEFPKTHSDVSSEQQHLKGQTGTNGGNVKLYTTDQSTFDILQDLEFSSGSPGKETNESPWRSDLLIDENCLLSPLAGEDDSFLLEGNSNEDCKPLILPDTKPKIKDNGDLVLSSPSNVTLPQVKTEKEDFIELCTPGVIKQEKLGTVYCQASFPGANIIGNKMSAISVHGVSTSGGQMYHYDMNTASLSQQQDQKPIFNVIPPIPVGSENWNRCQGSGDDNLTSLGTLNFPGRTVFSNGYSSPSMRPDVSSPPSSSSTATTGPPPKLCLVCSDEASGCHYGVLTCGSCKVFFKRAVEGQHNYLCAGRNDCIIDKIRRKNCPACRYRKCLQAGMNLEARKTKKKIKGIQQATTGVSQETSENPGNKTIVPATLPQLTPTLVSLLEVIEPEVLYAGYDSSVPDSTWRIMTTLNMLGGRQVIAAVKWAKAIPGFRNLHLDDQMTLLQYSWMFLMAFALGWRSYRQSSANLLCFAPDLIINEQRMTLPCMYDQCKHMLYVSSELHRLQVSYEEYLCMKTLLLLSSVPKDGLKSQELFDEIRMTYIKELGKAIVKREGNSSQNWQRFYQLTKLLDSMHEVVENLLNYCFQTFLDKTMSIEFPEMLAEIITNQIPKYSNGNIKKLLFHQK

[4] = molecular target: Glucocorticoid receptor (Homo sapiens) (UniProt P04150); assay: GR-EFC Redistribution (AID 451; calls by dose curve; further: potency means the concentration at half of the fitted maximal effect); details: CHO-K1 GR-EFC translocation, beta-gal luminescence, 2 h
Outline: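 Translocation of GR-ED fusion to nuclear EA restores b-gal, read by luminescence after 1 h room-temperature detection. Engineered CHO-K1 biosensor cells, 1,000/well, exposed 2 h at 37 C to titrations up to 46 uM final.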

[5] = Cell Viability - N2a (AID 540); details: N2a mouse neuroblastoma cell viability; activity change, negative = cytotoxicity: at 92.2 µM (top of the series); further: nearly all actives have a fitted effect of over 45% in size; further: potency means the concentration at half of the fitted maximal effect;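 on activity change, negative = cytotoxicity: plate controls were DMSO alone for no effect and tamoxifen control for full effect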
Outline: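 Mouse neuroblastoma N2a cells (1500/well) were preincubated 5 hr at 37 °C, then exposed to compounds for 40 hr at 37 °C in complete medium. Viability was read as intracellular ATP by CellTiter-Glo luminescence; AC50 from Hill fits.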

[6] = Cell Viability - NIH 3T3 (AID 541); details: NIH 3T3 cell viability, qHTS; activity change, negative = cytotoxicity: at 92.2 µM (top of the series); further: nearly all actives have a fitted effect of over 25% in size; further: potency means the concentration at half of the fitted maximal effect;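 on activity change, negative = cytotoxicity: plate controls were DMSO alone for no effect and tamoxifen positive control for full effect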
Outline: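 NIH 3T3 mouse embryo fibroblasts (1000 cells/well) were plated in complete medium and treated with compound for 40 hr at 37 °C. Viability was read as intracellular ATP by CellTiter-Glo luminescence; AC50 values came from Hill-equation fits of concentration-response data.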

[7] = Cell Viability - HUV-EC-C (AID 542); details: HUV-EC-C endothelial cell viability, qHTS; series mostly up to 92.2 µM; further: nearly all actives have a fitted effect of over 35% in size; further: potency means the concentration at half of the fitted maximal effect; on activity change, negative = cytotoxicity: on the % scale 0 is the no-effect control and ±100 the full control effect
Outline: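 HUV-EC-C normal human vascular endothelial cells, 1000 cells/well, pre-incubated 5 hr at 37 °C, then exposed to compounds for 40 hr at 37 °C in complete medium. Viability measured as intracellular ATP by CellTiter-Glo luminescence; AC50 from Hill fits.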

[8] = Cell Viability - H-4-II-E (AID 543); details: H-4-II-E rat hepatoma viability; series mostly up to 92.2 µM; further: nearly all actives have a fitted effect of over 35% in size; further: potency means the concentration at half of the fitted maximal effect
Outline: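 Rat hepatoma H-4-II-E cells (1500/well) were plated, incubated 5 hr at 37 °C, then exposed to compounds for 40 hr at 37 °C. Cellular ATP was read by CellTiter-Glo luminescence; AC50 came from Hill-equation fits of concentration-response data.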

[9] = Cell Viability - SH-SY5Y (AID 544); details: SH-SY5Y neuroblastoma cell viability; viability change, negative = cytotoxic: at 92.2 µM (top of the series);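 further: 0% = DMSO alone and -100% = 100 µM tamoxifen; nearly all actives have a fitted effect of over 55% in size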
Outline: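 Human neuroblastoma SH-SY5Y cells (1500/well) in complete medium were exposed to compounds for 40 hr at 37 °C; intracellular ATP was then quantified by CellTiter-Glo luminescence after 20 min at room temperature. AC50 came from Hill-equation concentration-response fits.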

[10] = molecular target: Cytochrome P450 1A2 (Homo sapiens) (UniProt P05177); assay: p450-cyp1a2 (AID 410; calls by dose curve;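 further: -100% = full effect of reference inhibitor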); details: recombinant CYP1A2, luciferin-ME demethylation, luminescence; series mostly up to 25.6 µM
Sequence of Cytochrome P450 1A2 (Homo sapiens) (P05177 whole entry, looked up): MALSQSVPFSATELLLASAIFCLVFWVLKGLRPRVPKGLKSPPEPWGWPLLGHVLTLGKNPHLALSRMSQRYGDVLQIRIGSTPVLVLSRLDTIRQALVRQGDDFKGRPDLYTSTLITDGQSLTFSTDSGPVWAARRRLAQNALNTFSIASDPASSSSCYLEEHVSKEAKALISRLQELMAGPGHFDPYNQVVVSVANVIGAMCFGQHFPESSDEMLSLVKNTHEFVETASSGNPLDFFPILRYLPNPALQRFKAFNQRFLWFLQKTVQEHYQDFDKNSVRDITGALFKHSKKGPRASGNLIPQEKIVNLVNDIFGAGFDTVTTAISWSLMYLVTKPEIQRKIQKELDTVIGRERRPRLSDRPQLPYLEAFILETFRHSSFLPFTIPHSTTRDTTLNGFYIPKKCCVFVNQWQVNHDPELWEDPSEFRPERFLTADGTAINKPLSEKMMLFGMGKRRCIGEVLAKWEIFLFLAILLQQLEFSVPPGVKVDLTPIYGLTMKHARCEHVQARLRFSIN
Outline: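 Human CYP1A2 (20nM) demethylated Luciferin-ME at its Km (100uM) in 100mM KPO4. After 10 min compound preincubation, NADPH regeneration ran the reaction 60 min at room temperature. Luciferin was read by luminescence, normalized to 57 uM furafylline.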

[11] = molecular target: Mitogen-activated protein kinase 10 (Mus musculus) (UniProt Q61831); assay: JNK3 AlphaScreen Assay (AID 530; active means well fitted curve in either direction with a large enough effect, not every such curve was filed as active;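 further: kinase came from lysate of stimulated human HepG2 cells; signal reports phosphorylation of biotinylated GST-cJun 1-79 at Ser73 with 10 µM ATP; on the % scale 0 is the no-effect control and ±100 the full control effect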); details: JNK3 lysate, c-Jun phosphorylation; series mostly up to 25.6 µM
Outline: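 Room-temperature AlphaScreen kinase assay; pre-activated HepG2 lysate as JNK3 source, biotin-GST-cJun(1-79) substrate, 10 uM ATP, compound 15 min preincubation.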

[12] = Cell Viability - BJ (AID 421; calls by dose curve;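 further: potency means the concentration at half of the fitted maximal effect; cells exposed to compound for 40 hours at 37 °C before readout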); details: BJ fibroblast viability, qHTS
Outline: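 Luminescent ATP signal (CellTiter-Glo, 20 min at room temperature) served as the read-out of viable BJ cells after 40 hours of compound treatment. Responses were scaled between DMSO and 100 uM tamoxifen, and AC50 values were obtained by Hill modeling.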

[13] = Cell Viability - Jurkat (AID 426;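 active means dose-dependent loss of cell ATP signal giving a full or clear fitted curve, ranked by lower potency value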; further: potency means the concentration at half of the fitted maximal effect); details: qHTS
Outline: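 Jurkat (clone E6-1, human T-cell leukemia) cells, 5000/well in complete medium, were exposed to compound for 40 hr at 37 °C. Viability was read as intracellular ATP by CellTiter-Glo luminescence; AC50 came from Hill fits of concentration-response data.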

[14] = Cell Viability - Hek293 (AID 427;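 active means compounds whose dose-response curve shows a full or clear partial loss of cell viability, called from curve shape rather than a numeric limit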;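 further: potency means the concentration at half of the fitted maximal effect; cells exposed to compound for 40 hours at 37 °C before reading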); details: qHTS
Outline: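 Luminescent ATP read-out (CellTiter-Glo, 20 min RT) after 40 hr compound exposure at 37 °C in complete medium. Signal normalized to DMSO (basal) and 100 uM tamoxifen (100% inhibition); concentration-response fitted with the standard Hill equation to give AC50.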

[15] = Cell Viability - HepG2 (AID 433; calls by dose curve;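 further: potency means the concentration at half of the fitted maximal effect; potency for ATP loss meaning cytotoxicity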); details: qHTS
Outline: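 Cytotoxicity read as ATP loss (CellTiter-Glo luminescence) after 40 hr compound exposure of HepG2, 1500 cells/well, 37 °C. AC50 by Hill equation; 0% set by DMSO, 100% inhibition by 100 uM tamoxifen.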

[16] = Cell Viability - Renal Proximal Tubule (AID 545); details: renal proximal tubule cells viability, primary cells of rat origin; activity change, negative = cytotoxicity: at 91.7 µM (top of the series); further: nearly all actives have a fitted effect of over 40% in size; further: potency means the concentration at half of the fitted maximal effect;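 on activity change, negative = cytotoxicity: 0% = DMSO only and -100% = 100 µM tamoxifen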
Outline: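 Viability taken as intracellular ATP (CellTiter-Glo luminescence) after 40 hr, 37 °C compound treatment of primary proximal tubule cells from rat kidney, 1000 cells/well; Hill-equation fits of qHTS concentration-response data gave AC50.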

[17] = AP1 Signaling Pathway (AID 357; active means well fitted curve in either direction with a large enough effect, not every such curve was filed as active;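 further: ME-180 reporter cells stimulated with EGF at its EC50 level; on the % scale 0 is the no-effect control and ±100 the full control effect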); details: ME-180 AP-1-bla reporter, EGF-induced, beta-lactamase ratio, 5 h; at 17.2 µM (top of the series)
Outline: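 Beta-lactamase reporter under AP-1 response element, ME-180 background. Stimulus: EC50 EGF. Compound exposure 5 h, 37 °C. Detection: CCF4, 2.5 h RT, 460/530 nm. Values: AC50 from titration.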

[18] = Stat Signaling Pathway (AID 446; active means well fitted curve in either direction with a large enough effect, not every such curve was filed as active;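 further: ME-180 cervical cancer cells given 40 pM IL-6 alongside compound; SIE-controlled beta-lactamase reporter measured as 460/530 nm FRET emission ratio; on the % scale 0 is the no-effect control and ±100 the full control effect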); details: ME-180 SIE beta-lactamase reporter, IL-6 stimulated, 5 h; at 17.2 µM (top of the series)
Outline: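 ME-180 SIE-bla cells; overnight plating; cpd + IL-6 40 pM, 5 h, 37 C; LiveBLAzer 2.5 h RT; 460/530 nm emission ratio. Normalized to 300 pM IL-6 and 125 nM JAK inhibitor controls.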

Oc1c(I)cc(Cl)c2cccnc12
inactive: Potency [3] > 20.6 µM | Potency [4] > 20.6 µM
active: Potency [1] 44.2 µM | Potency [2] 38.6 µM | Potency [5] 31.6 µM | Potency [6] 5.01 µM | Potency [7] 31.6 µM | Potency [8] 50.1 µM | viability change, negative = cytotoxic [9] -84.2%

CC[N+](CC)(CCNC(=O)C(=O)NCC[N+](CC)(CC)Cc1ccccc1Cl)Cc1ccccc1Cl
inactive: Potency [10] | outcome [11]

Cc1c2oc3c(C)ccc(C(=O)N[C@@H]4C(=O)N[C@H](C(C)C)C(=O)N5CCC[C@H]5C(=O)N(C)CC(=O)N(C)[C@@H](C(C)C)C(=O)O[C@@H]4C)c3nc-2c(C(=O)N[C@@H]2C(=O)N[C@H](C(C)C)C(=O)N3CCC[C@H]3C(=O)N(C)CC(=O)N(C)[C@@H](C(C)C)C(=O)O[C@@H]2C)c(N)c1=O (I: T[dV]P[Sar][NMeV] / II: T[dV]P[Sar][NMeV]; ester I:1-I:C, II:1-II:C; linker I:N-II:N via Actinocin(9to1))
inactive: Potency [15] > 92 µM | Potency [1] > 92 µM | Potency [2] > 92 µM | outcome [11] | Potency [7]
active: Potency [12] 0.00132 µM | Potency [13] 0.0015 µM | Potency [14] 0.00102 µM | Potency [8] 0.00398 µM | Potency [16] 0.001 µM

Nc1ccc(C(=O)O)cc1
inactive: Potency [12] > 92 µM | Potency [13] > 92 µM | Potency [14] > 92 µM | Potency [15] > 92 µM | Potency [1] > 92 µM | Potency [2] > 92 µM | outcome [11] | Potency [5] | Potency [6] | Potency [7] | Potency [8] | Potency [9] | activity change, negative = cytotoxicity [16] -7.22%

CC(=O)O[C@H]1C[C@@H]2CC[C@@H]3[C@H](CC[C@@]4(C)[C@H]3C[C@H]([N+]3(C)CCCCC3)[C@@H]4OC(C)=O)[C@@]2(C)C[C@@H]1[N+]1(C)CCCCC1
inactive: activity change, negative = inhibition [17] 10.4% | activity, negative = inhibition [18] 10.1% | Potency [3] > 20.6 µM
